Laboratory results published in PubChem BioAssay (EPA / NIEHS).
Several values for one entry are separate records, joined by “and”; a condition that tells them apart may be missing. Equal entries are not always repeated. Some structures have more than one record in an assay (separate samples or runs), and their calls can disagree. Activity calls are given as the source filed them. The calls were made as follows: active = hit-call score of the fitted dose curve at least 0.9, where 1 is the maximum; inactive = score below 0.9.

read-out: Tumor necrosis factor (Homo sapiens) (UniProt P01375); assay: BSK_BT_xTNFa: BioMAP Diversity Plus: BT Assay for Tumor necrosis factor alpha (TNF-alpha) Biomarker Activity (AID 2284230); settings: primary human B cells with PBMC
Experimental: BSK_BT is a cell-based, multiplexed-readout assay that uses B cell and peripheral blood mononuclear cells, a human vascular primary cell co-culture, with measurements taken at 24 hours after chemical dosing in a microplate: 96-well plate.BSK_BT_xTNFa is an assay component of the BSK_BT assay. It measures secreted TNF-alpha related to regulation of gene expression using LumineX xMAP technology.Data from the assay component BSK_BT_xTNFa was analyzed at the endpoint, BSK_BT_xTNFa, in the positive analysis fitting direction relative to DMSO as the negative control and baseline of activity. Using a type of cytokine quantitation reporter, gain or loss-of-signal activity can be used to understand protein changes. To generalize the intended target to other relatable targets, this assay endpoint is annotated to the 'cytokine' intended target family, where the subfamily is 'inflammatory factor'.
The levels of cell surface (or secreted, indicated by the prefix "s") biomarker endpoints were measured by ELISA. Overt cytotoxicity to cells in confluent adherent cultures (all systems other than the BT system) was assessed by measuring total protein levels using sulforhodamine B (SRB) staining in parallel cultures at the time of biomarker measurements, indicated as SRB endpoints. For proliferation assays for adherent cell types, individual cell types are cultured at sub-confluence and relative cell numbers quantified by SRB staining at time points optimized for each system (48 h: 3C and CASM3C systems; 72 h: BT and HDF3CGF systems; 96 h: SAg system). SRB was performed by staining cells with 0.1% SRB after fixation with 10% TCA and reading wells at 560 nm.Viability and proliferation of PBMC (T cells) was quantified by Alamar Blue reduction for the SAg and BT systems. For PBMC viability (referred to as PBMC Cytotoxicity within the assay endpoint names), cells were plated (75,000/well in a 96-well plate) and then chemical samples added for 1 h before addition of activators, SEB and TSST-1 (20 ng/mL final concentration each). Cells were incubated for 90 h. Then, Alamar Blue (20 uL/well) (Invitrogen, Cat DAL1100) was added for 6 h, and the plates were read with a fluorescence microplate reader at 546/580 nm (excitation/emission). For PBMC proliferation, cells were plated and activated as above but incubated for only 16 h prior to addition of Alamar Blue. Plates were read after 6 h.

Chain of Tumor necrosis factor (Homo sapiens) (P01375 whole entry, looked up): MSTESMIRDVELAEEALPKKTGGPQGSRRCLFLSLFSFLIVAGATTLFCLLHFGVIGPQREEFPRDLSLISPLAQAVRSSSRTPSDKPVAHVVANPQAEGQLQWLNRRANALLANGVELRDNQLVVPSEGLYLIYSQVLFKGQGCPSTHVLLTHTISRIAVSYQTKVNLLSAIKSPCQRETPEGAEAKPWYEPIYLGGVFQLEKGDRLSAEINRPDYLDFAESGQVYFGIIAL

| SMILES | outcome | AC50 |
| --- | --- | --- |
| CC1=CC=C(C(C)C)CC1 | inactive |  |
| CCOC(=O)C1=NOC(c2ccccc2)(c2ccccc2)C1 | inactive |  |
| CCCCC1C(=O)N(c2ccccc2)N(c2ccccc2)C1=O | inactive |  |
| Fc1ccc(Br)cc1 | inactive |  |
| O=C(Cl)c1c(Cl)c(Cl)c(C(=O)Cl)c(Cl)c1Cl | inactive |  |
| CC(c1cc(C(C)(C)C)cc(C(C)(C)C)c1O)c1cc(C(C)(C)C)cc(C(C)(C)C)c1O |  | 26.5 µM (active) |
| COc1ccc(C(=O)/C(Br)=C\C(=O)O)cc1 |  | 31.3 µM (active) and 29.5 µM (active) |
| Oc1ccc(/C=C/c2cc(O)cc(O)c2)cc1 |  | 25.7 µM (active) |
| CCCCCCCCCCCC(C)=O | inactive |  |
| CCOC(=O)C1=NN(c2ccc(Cl)cc2Cl)C(C)(C(=O)OCC)C1 (stereo not given) | inactive |  |
| CCc1cccc(C)c1N(C(=O)CS(=O)(=O)O)C(C)COC (stereo not given) | inactive |  |
| CC/C=C\CCOC(=O)c1ccccc1O | inactive |  |
| C=CC(=O)OCCCCCCCC(C)C | inactive |  |
| CC=C(C)C=CC=C(C)C |  | 27.7 µM (active) |
| O=C(O)C(F)(F)C(F)(F)C(F)(F)C(F)(F)C(=O)O | inactive | 2.64 µM (active) |
| CC(C)[N+](C)(CCOC(=O)C1c2ccccc2Oc2ccccc21)C(C)C | inactive |  |
| CC(Cl)COP(=O)(OCC(C)Cl)OCC(C)Cl (stereo not given) | inactive |  |
| C=CCCCCCCCCC=O | inactive |  |
| Nc1cccc(N)n1 | inactive |  |
| O=C1CCCCCCCCCCC1 | inactive |  |

| SMILES | outcome | AC50 |
| --- | --- | --- |
| C=CC(=O)NCOCCCC | inactive |  |
| CCCCCC1=CCCC1=O | inactive |  |
| c1ccc2sc(SSN3CCOCC3)nc2c1 |  | 24.3 µM (active) |
| CC/C=C\C/C=C\C/C=C\CCCCCCCC(=O)OC |  | 27.8 µM (active) |
| CCN1CN(CC)CN(CC)C1 | inactive |  |
| C[N+](C)(C)CCCNS(=O)(=O)C(F)(F)C(F)(F)C(F)(F)C(F)(F)C(F)(F)C(F)(F)C(F)(F)C(F)(F)F |  | 30 µM (active) and 20.4 µM (active) |
| O=C1CCCCCCCCCCCN1 | inactive |  |
| Oc1c(Cl)cc(Cl)c(Cl)c1Cl | inactive |  |
| Cc1c(O)cccc1O | inactive |  |
| CC(C)CCCCCOC(=O)CS | inactive |  |
| CCCCCCOC(=O)CCCCC(=O)OCCCCCC | inactive |  |
| Clc1cc(Cl)c(Cl)c(Cl)c1Cl | inactive |  |
| CCNc1nc(NC(C)(C)C)nc(OC)n1 | inactive |  |
| CCCCCCC=O | inactive |  |
| CCOC(=O)/C=C\C(=O)OCC | inactive |  |
| C=CC(=O)OCC(C)OCC(C)OCC(C)OC(=O)C=C (stereo not given) |  | 10.3 µM (active) |
| C=CC(=O)OCCCCCCOC(=O)C=C |  | 13.1 µM (active) |
| COc1ccc(C(=O)c2ccccc2)c(O)c1 | inactive |  |
| c1ccc2c(c1)[nH]c1ccccc12 | inactive |  |
